# Records with an inconclusive call do not appear. The source made the active and inactive calls. Calls follow the shape of the full dose curve.
# Experiment: Cell Viability - MRC5 (AID 434);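 also: cells exposed to compound for 40 hours at 37 °C; potency reflects cytotoxicity seen as loss of intracellular ATP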
# Settings: MRC5 lung fibroblast viability, qHTS
# How it was run: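 MRC5 normal human lung fibroblasts (1500/well) were treated with compounds for 40 hr at 37 °C in complete medium, and viable cells were measured as intracellular ATP by CellTiter-Glo luminescence. AC50 came from Hill fits, normalized to DMSO and 100 uM tamoxifen.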
# Potency is read from the fitted curve at half-maximal effect.
row,SMILES,Potency
1,Cc1cc(C)c(N)cc1C,> 92 µM (inactive)
2,Cc1cccc2ccccc12,> 92 µM (inactive)
3,C=C(C)C(=O)OCC(C)C,> 92 µM (inactive)
4,O=Cc1ccc(C(=O)O)cc1,> 92 µM (inactive)
5,CCOc1cc(OCC)c(C(C)=O)cc1OCC,> 92 µM (inactive)
6,CCCCC(CC)CNCC(CC)CCCC (stereo not given),> 92 µM (inactive)
7,C=CCOC(=O)COCCC(C)C,> 92 µM (inactive)
8,ICCc1ccccc1,> 92 µM (inactive)
9,Cc1ccccc1C(N)=O,> 92 µM (inactive)
10,CNC(=O)c1ccccc1,> 92 µM (inactive)
11,ClCCl,> 92 µM (inactive)
12,CCOc1ccc(NC(C)=O)cc1N,> 92 µM (inactive)
13,Nc1ccc(F)cc1F,> 92 µM (inactive)
14,CC(=O)c1ccc([N+](=O)[O-])cc1,> 92 µM (inactive)
15,CCCCN(CCO)CCCC,> 92 µM (inactive)
16,BrC(Br)C(Br)Br,> 92 µM (inactive)
17,Nc1nc(CC(=O)O)cs1,> 92 µM (inactive)
18,O=[N+]([O-])c1cc(C(F)(F)F)ccc1Cl,> 92 µM (inactive)
19,Cc1ccc(C(C)(C)C)cc1,> 92 µM (inactive)
20,CC(C)=CCl,> 92 µM (inactive)
21,O=Cc1ccc(Cl)cc1,> 92 µM (inactive)
22,NC(=O)c1cccc([N+](=O)[O-])c1,> 92 µM (inactive)
23,C=CCn1c(=O)n(CC=C)c(=O)n(CC=C)c1=O,> 92 µM (inactive)
24,Cc1cc(C)cc([N+](=O)[O-])c1,> 92 µM (inactive)
25,CC(=O)OC(C)C,> 92 µM (inactive)
